Bioassay records from PubChem BioAssay.
SW480 rerep: DNA re-replication induction in SW480 cells; SW480 DNA re-replication, Hoechst DNA content imaging, 48 h; Potency, µM (titrated, usually from 46.1 µM), inactives show at the highest dose re-replication activation, most hits filed as activators; 1.8% of 340,000 active; AID 624297; further: % of control where 0% means no effect; nearly all actives have a fitted effect of over 55% in size
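Compounds, transferred as 23 nL by pin tool, were incubated with cells for 48 hr; DNA content per nucleus was then quantified by Hoechst staining and fluorescence plate imaging.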
ELG1 repair inh: ELG1-dependent DNA repair inhibition; 2.3% of 330,000 active; Potency, µM (series often up to 46.1 µM), without a hit: top-dose activity change, negative = inhibition, most hits filed as inhibitors; HEK293T ELG1-luciferase reporter, luminescence, 16 h; DNA damage induced by 5-fluorouridine; AID 504467; further: on the % scale 0 is the no-effect control and ±100 the full control effect; nearly all actives have a fitted effect of over 55% in size
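Overnight (16 hr) co-exposure of 2,000 cells/well to 5-fluorouridine and compound at 37 °C preceded detection. Luciferase was quantified via ONE-Glo luminescence; loss of signal denotes inhibition.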
ELG1 genotoxic: induces genotoxicity in HEK293T cells with luciferase-tagged ELG1; Potency, µM (doses to about 46 µM), without a hit: at the top dose activity change, positive = activation, usual class: activators; AID 504466; HEK293T ELG1-luciferase reporter, luminescence, 16 h; 1.3% of 330,000 active; further: % of control where 0% means no effect; nearly all actives have a fitted effect of over 60% in size
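After overnight (16 hr) compound treatment at 37 °C, ELG1-luciferase HEK293T cells were lysed with ONE-Glo; luminescence quantified 30 min later at room temperature.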
p53 reactivator: mutant p53 re-activation in reporter cells | AID 504706 | Potency, µM (highest dose often 92.2 µM), for inactives: top-dose activity change, positive = activation, hits mostly activators | H1299 p53-A138V BP100-luciferase reporter, luminescence, 24 h | 0.063% of 320,000 active; further: % of control where 0% means no effect; nearly all actives have a fitted effect of over 45% in size
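p53-null H1299 cells stably carrying temperature-sensitive p53-A138V and a BP100-luciferase reporter were pinned with compounds (4-point, 1:5 series) and held 24 hrs at 37 deg C. Luminescence was read 10 min after detection reagent.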
MCF10A rerep: DNA re-replication induction in MCF 10a cells; Potency, µM (highest dose often 46.1 µM), for the others: at the top dose activity, positive = re-replication, hits mostly activators; MCF 10A DNA re-replication, Hoechst nuclear intensity, 48 h; 2.9% of 350,000 active; further: % of control where 0% means no effect; nearly all actives have a fitted effect of over 50% in size
AT treatment: potential ataxia-telangiectasia treatment; Potency, µM (series often up to 57.5 µM), for inactives: top-dose activation, actives largely listed as activators; 0.19% of 320,000 active; AID 485349; F2112 A-T fibroblasts, KAP-1 phosphorylation AlphaLISA; neocarzinostatin DNA damage 30 min before lysis; further: % of control where 0% means no effect; nearly all actives have a fitted effect of over 45% in size
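ATM-like activity read as KAP-1 phosphorylation via AlphaLISA donor/acceptor antibody pairs after lysis and 6 hr at 25C. Cells were ATM-null patient fibroblasts (F2112, hTERT), dosed 60 min, then exposed to the DSB inducer NCS for 30 min.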
* = called active by the depositor; [ ] = dose if it differs, or a comment. Compounds with a hit are over-represented: about 7.1% of the library has one in this group of screens. The call rests on the fitted dose curve; in most records, active means well fitted curve in the direction sought with a large enough effect; inconclusive means small, poorly fitted or top-dose-only effect, or another doubt; inactive means no such curve, though single readings can be large; an effect the other way counts as inactive or inconclusive. Potency means the concentration at half of the fitted maximal effect.

O=[N+]([O-])c1ccccc1/C=N/n1c(-c2ccccc2)n[nH]c1=S was read as SW480 rerep 4%, ELG1 repair inh 2%, ELG1 genotoxic 0%, p53 reactivator inconclusive, MCF10A rerep 5% and AT treatment -14%.
For COc1cccc(-c2cc(C(=O)Nc3cccnc3)no2)c1 the results were SW480 rerep 5%, ELG1 repair inh inconclusive, ELG1 genotoxic inconclusive, p53 reactivator inconclusive, MCF10A rerep 9.2µM* and AT treatment 2%.
`O=C(CCN1CCOCC1)c1ccc2c(c1)OCCO2` gave SW480 rerep inconclusive, ELG1 repair inh 1%, ELG1 genotoxic 5%, p53 reactivator -33%, MCF10A rerep 6.5µM* and AT treatment 1%.
Screening COc1ccc(-c2ccc(-c3noc(-c4ccco4)n3)c(OC)n2)cc1 returned SW480 rerep inconclusive, ELG1 repair inh inconclusive, ELG1 genotoxic 17%, p53 reactivator 26%, MCF10A rerep inconclusive and AT treatment 4%.
`CCC(CC)c1nn2c(N)c(/C=C3\C=Nc4ccccc43)c(=O)nc2s1` gave SW480 rerep inconclusive, ELG1 repair inh 17%, ELG1 genotoxic -1%, p53 reactivator 5%, MCF10A rerep 3.3µM* and AT treatment -2%.
For C[C@H](CO)N1C[C@H](C)[C@@H](CN(C)C(=O)NC2CCCCC2)Oc2c(NC(=O)Nc3ccccc3)cccc2C1=O the results were SW480 rerep 0%, ELG1 repair inh inconclusive, ELG1 genotoxic -1%, p53 reactivator -5%, MCF10A rerep -5% and AT treatment 7%.
For Cc1cnc(C(=O)OCC(=O)Nc2cc(Cl)ccc2C#N)cn1 the results were SW480 rerep 2%, ELG1 repair inh 4%, ELG1 genotoxic -1%, p53 reactivator 1%, MCF10A rerep -2% and AT treatment -6%.
For O=C1C(Cl)=C(N2CCCCC2)C(=O)C(Cl)=C1c1cnc(N2CCCCC2)s1 the results were SW480 rerep 5.8µM*, ELG1 repair inh inconclusive, ELG1 genotoxic -4%, p53 reactivator 16%, MCF10A rerep 5.8µM* and AT treatment 9%.
`O=C(NCc1cccnc1)c1ccc(NS(=O)(=O)c2cccc([N+](=O)[O-])c2)cc1` gave SW480 rerep -2%, ELG1 repair inh 5%, ELG1 genotoxic 0%, p53 reactivator -5%, MCF10A rerep 6% and AT treatment -5%.
Screening Cc1ccc(OCCn2cc(/C=C(\C#N)C(=O)NCC3CCCO3)c3ccccc32)cc1 (stereo unspecified) returned ELG1 repair inh inconclusive, ELG1 genotoxic -6%, p53 reactivator -5%, MCF10A rerep 18% and AT treatment -3%.
Screening c1ccc(-c2nc(N3CCN(c4ccccc4)CC3)nc(-n3ccnc3)n2)cc1 returned SW480 rerep inconclusive, ELG1 repair inh inconclusive, ELG1 genotoxic -10%, p53 reactivator 2%, MCF10A rerep 7.3µM* and AT treatment 4%.
CC(=O)c1ccc(N2CCN(C(=O)c3cc4c(-c5ccccc5F)nn(C)c4s3)CC2)cc1 was read as SW480 rerep 12%, ELG1 repair inh 18µM*, ELG1 genotoxic -15%, p53 reactivator -5%, MCF10A rerep 6% and AT treatment 12%.
For [N-]=[N+]=NC[C@H](c1ccccc1)N1CCN(Cc2ccccc2)CCC1=O the results were SW480 rerep inconclusive, ELG1 repair inh 6%, ELG1 genotoxic -5%, p53 reactivator 12%, MCF10A rerep -4% and AT treatment 1%.
`COc1ccccc1CNC(=O)[C@H](C)NC(=O)[C@@H]1Cc2ccccc2CN1` gave SW480 rerep inconclusive, ELG1 repair inh -4%, ELG1 genotoxic 2%, p53 reactivator 2%, MCF10A rerep 1% and AT treatment 0%.
CCC(C)N(C)Cc1cccc(C2(O)CCN(S(=O)(=O)c3ccc(F)c(C)c3)CC2)c1 (stereo unspecified) was read as SW480 rerep inconclusive, ELG1 repair inh 7%, ELG1 genotoxic 0%, p53 reactivator -7%, MCF10A rerep 15µM* and AT treatment 12%.
For O=C(c1c[nH]c(C(=O)N2CCN(c3ccccc3F)CC2)c1)c1cccc(Cl)c1Cl the results were SW480 rerep inconclusive, ELG1 repair inh -17%, ELG1 genotoxic -13%, p53 reactivator 8%, MCF10A rerep 3.7µM* and AT treatment -9%.
Cc1ccc(OCC(=O)O)c(-n2nc3ccccc3n2)c1 was read as SW480 rerep 1%, ELG1 repair inh 8%, ELG1 genotoxic 0%, p53 reactivator -1%, MCF10A rerep -5% and AT treatment 0%.
`C/C(=N\OC(=O)Nc1ccc(Cl)cc1)c1ccc(F)c(F)c1` gave SW480 rerep -7%, ELG1 repair inh inconclusive, ELG1 genotoxic 5%, p53 reactivator 2%, MCF10A rerep inconclusive and AT treatment 11%.
Screening CC(C)=NOc1cc(NC(=O)CCl)cc([N+](=O)[O-])c1 returned SW480 rerep 9.2µM*, ELG1 repair inh inconclusive, ELG1 genotoxic -15%, p53 reactivator -28%, MCF10A rerep 6.5µM* and AT treatment -4%.
For Cc1ccc2c(c1)[C@H]1[C@H](CO2)[C@H](c2ccccc2)[C@]2(C)C(=O)Nc3ccc(F)cc3C(=O)N12 the results were SW480 rerep 5.8µM* and MCF10A rerep 3.3µM*.
`CSc1ccc(C(c2c(C(=O)O)[nH]c3ccccc23)c2c(C(=O)O)[nH]c3ccccc23)cc1` gave SW480 rerep inconclusive, ELG1 repair inh inconclusive, ELG1 genotoxic 3%, MCF10A rerep 21µM* and AT treatment 11%.
COc1ccc(OC)c(-c2csc(NC(=O)COC(=O)c3ccc(NC(=O)CC#N)cc3)n2)c1 was read as SW480 rerep -3%, ELG1 repair inh -17%, ELG1 genotoxic 1%, p53 reactivator -2%, MCF10A rerep 3% and AT treatment 2%.
Screening Cc1cc(C)c(C#N)c(N2CCN(CCOc3ccc(Cl)cc3)CC2)n1 returned SW480 rerep 11%, ELG1 repair inh 18µM*, ELG1 genotoxic 4%, p53 reactivator -3%, MCF10A rerep inconclusive and AT treatment 8%.
CCN1CCOC(CC(=O)Nc2ccc([N+](=O)[O-])cc2)C1=O (stereo unspecified) was read as SW480 rerep -9%, ELG1 repair inh 27%, ELG1 genotoxic 1%, p53 reactivator 4%, MCF10A rerep 4% and AT treatment -3%.
COc1ccc(-c2nc(CN3CCN(c4ncnc5ccccc45)CC3)c(C)o2)c(OC)c1 was read as SW480 rerep 1%, ELG1 repair inh 7.3µM*, ELG1 genotoxic -18%, p53 reactivator -8%, MCF10A rerep inconclusive and AT treatment -4%[11.5 µM].
Screening Cc1cc(=O)[nH]c2ccc(S(=O)(=O)NC3CCCCC3)cc12 returned SW480 rerep -28%, ELG1 repair inh inconclusive, ELG1 genotoxic 21µM*, p53 reactivator -7%, MCF10A rerep -21% and AT treatment 6%.
